PubChem BioAssay (Tox21)
Where “and” joins values, the source holds several entries; their conditions need not be identical. Identical values can stand only once. Results filed as inconclusive are left out. Entries that show only a call come without a potency. The source holds several records for some structures; these can differ, active in one and inactive in another. Calls of active or inactive are those of the source. Unless noted, calls come from the whole dose curve; as a rule, active = well fitted curve in the direction sought with a large enough effect in the repeat runs; inconclusive = weak or mixed curves; inactive = no such curve, though single readings can be large; an effect the other way counts as inactive or inconclusive.

Columns and labels:
[1] = qHTS assay to identify small molecule agonists of the RXR signaling pathway - cell viability counter screen (AID 1159529); note: nearly all actives have a fitted effect of over 50% in size; note: potency is the fitted concentration of half-maximal effect
Summary of the method: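 Viability read-out for the RXR-alpha agonist qHTS: luminescent CellTiter-Glo signal after 30 min at RT. HEK 293T bla reporter cells, 2% charcoal-stripped FBS, 16 hr compound incubation; tetraoctyl ammonium bromide as cytotoxic control.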

[2] = qHTS assay to identify small molecule antagonists of the retinoid acid receptor (RAR) signaling pathway - cell viability counter screen (AID 1159551); note: nearly all actives have a fitted effect of over 35% in size; note: potency is the fitted concentration of half-maximal effect
Summary of the method: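 Viability of C3RL4 cells is quantified from ATP by luminescence after 6 h treatment at 37 C with compounds and 1 uM retinol.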

[3] = qHTS assay to identify small molecule antagonists of the retinoic acid receptor (RAR) signaling pathway (AID 1159552; note: nearly all actives have a fitted effect of over 50% in size; note: potency is the fitted concentration of half-maximal effect)
Summary of the method: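 Using a RARE-driven luciferase construct in C3RL4 cells, retinol at 1 uM final provided the agonist stimulus while compounds were co-applied. After 6 hours at 37 C, luminescence was recorded to flag inhibitors of retinol signaling.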

[4] = qHTS assay to identify small molecule agonists of the retinoic acid receptor (RAR) signaling pathway (AID 1159553); note: potency is the fitted concentration of half-maximal effect
Summary of the method: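 Compounds dissolved in DMSO were pinned onto C3RL4 cells seeded the previous day, and plates were held 6 hr at 37 C. RARE-driven luciferase output was then read by luminescence.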

[5] = qHTS assay to identify small molecule antagonists of the estrogen related receptor (ERR) signaling pathway from Tox21 library - cell viability counter screen (AID 1224834); note: nearly all actives have a fitted effect of over 30% in size; note: potency is the fitted concentration of half-maximal effect
Summary of the method: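 In this quantitative HTS format, ERR cells receive compounds in DMSO and are incubated for 17.5 h at 37 C. Live-cell protease activity is then detected with CellTiter-Fluor.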

[6] = biological target: Luciferin 4-monooxygenase (Photinus pyralis) (UniProt P08659); test: qHTS assay to identify small molecule inhibitors of firefly luciferase (AID 1224835); note: nearly all actives have a fitted effect of over 25% in size; note: potency is the fitted concentration of half-maximal effect
Summary of the method: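 Inhibition of purified Photinus luciferase is measured by luminescence. Substrate levels (D-luciferin, ATP) sit at their KM values. Each compound is tested in a concentration series.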

[7] = qHTS assay to identify small molecule antagonists of the constitutive androstane receptor (CAR) signaling pathway - cell viability counter screen (AID 1224837); note: nearly all actives have a fitted effect of over 45% in size; note: potency is the fitted concentration of half-maximal effect
Summary of the method: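 In quantitative HTS format, compounds at 15 concentrations were applied to HepG2 cells double-transfected with hCAR and CYP2B6-2.2kb under 50 nM CITCO stimulation; live-cell protease activity was read after 23 hr via CellTiter-Fluor.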

[8] = biological target: Nuclear receptor subfamily 1 group I member 3 (Homo sapiens) (UniProt Q14994); test: qHTS assay to identify small molecule antagonists of the constitutive androstane receptor (CAR) signaling pathway (AID 1224838); note: nearly all actives have a fitted effect of over 40% in size; note: potency is the fitted concentration of half-maximal effect
Summary of the method: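 CITCO-stimulated (50 nM final) HepG2 cells stably transfected with hCAR and CYP2B6-2.2kb luciferase were exposed to compounds at 15 concentrations for 24 h at 37 C/5% CO2. A luciferase reagent was added and luminescence recorded after 30 min.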

[9] = biological target: Nuclear receptor subfamily 1 group I member 3 (Homo sapiens) (UniProt Q14994); test: qHTS assay to identify small molecule agonists of the constitutive androstane receptor (CAR) signaling pathway (AID 1224839); note: nearly all actives have a fitted effect of over 15% in size; note: potency is the fitted concentration of half-maximal effect
Summary of the method: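 Using human hepatoma HepG2 cells engineered with hCAR and a CYP2B6-2.2kb reporter, 15-concentration compound series were incubated 24 h alongside PK11195 at 0.75 uM final, with luminescence quantified afterwards.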

[10] = qHTS assay to identify small molecule antagonists of the estrogen related receptor signaling pathway with the pleiotropic PPARgamma coactivator (PGC) from Tox21 10K library - cell viability counter screen (AID 1224840; active = well fitted cell-killing curve with a large enough effect in the repeat runs, not every such curve was filed as active; note: nearly all actives have a fitted effect of over 40% in size; note: potency is the fitted concentration of half-maximal effect)
Summary of the method: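 Viability counter screen, PGC/ERR cells: 17.5 h compound exposure at 37 C, CellTiter-Fluor fluorescence endpoint.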

[11] = qHTS assay to identify small molecule antagonists of the estrogen related receptor signaling pathway with the pleiotropic PPARgamma coactivator (PGC) from Tox21 10K library (AID 1224841; call rule not given here; note: actives are mostly falling curves and most rising ones were filed inactive; nearly all actives have a fitted effect of over 50% in size; note: potency is the fitted concentration of half-maximal effect)
Summary of the method: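 In the PGC/ERR line, DMSO solutions of test chemicals are pin-delivered to 2,000 cells/well six hours after dispensing. Following eighteen hours' incubation, One-Glo reagent is added and luminescence recorded.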

[12] = qHTS assay to identify small molecule agonists of the estrogen related receptor signaling pathway with the pleiotropic PPARgamma coactivator (PGC) from Tox21 10K library (AID 1224842); note: nearly all actives have a fitted effect of over 15% in size; note: potency is the fitted concentration of half-maximal effect
Summary of the method: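 Luminescence from One-Glo (30 min, room temperature) measured after PGC/ERR cells had 18 h at 37 C with pinned compound (23 nL in DMSO). Cells had been seeded at 2,000 per well and pre-incubated 6 h.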

[13] = biological target: Thyrotropin receptor (Homo sapiens) (UniProt P16473); test: qHTS assay to identify small molecule agonists of the thyroid stimulating hormone receptor (TSHR) signaling pathway (AID 1224843; calls by dose curve; note: nearly all actives have a fitted effect of over 45% in size; note: potency is the fitted concentration of half-maximal effect)
Summary of the method: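 Agonist activity read as cAMP rise via d2/cryptate HTRF competition, 1 h room-temperature detection, in HEK293 cells expressing TSHR. Fifteen-point titrations, each run in triplicate, with a 30 min room-temperature incubation beforehand.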

[14] = qHTS assay to identify small molecule agonists of the constitutive androstane receptor (CAR) signaling pathway - cell viability counter screen (AID 1224836); note: nearly all actives have a fitted effect of over 45% in size; note: potency is the fitted concentration of half-maximal effect
Summary of the method: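 Multiplexed viability check: HepG2-CYP2B6-hCAR cells, 15-point compound dosing, 0.75 uM PK11195 final, 23 h at 37 C, CellTiter-Fluor fluorescence.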

[15] = qHTS assay to identify small molecule antagonists of the estrogen related receptor (ERR) signaling pathway - cell viability counter screen (AID 1224818); note: series mostly up to about 46 µM
Summary of the method: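 Cytotoxicity check run alongside the ERR antagonist screen: cells exposed to test compounds 17.5 h at 37 C, viability taken as CellTiter-Fluor fluorescence intensity.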

[16] = qHTS assay to identify small molecule antagonists of the estrogen related receptor (ERR) signaling pathway (AID 1224819; note: nearly all actives have a fitted effect of over 50% in size; note: potency is the fitted concentration of half-maximal effect)
Summary of the method: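 ERR reporter cells were plated at 2,000 cells/well and left 6 h at 37 C/5% CO2 before pin-tool transfer of compounds in DMSO. After 18 h at 37 C, One-Glo was added and luminescence was read 30 min later at room temperature.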

[17] = test system: estrogen-related receptor alpha (ERRalpha) with PGC-1alpha coactivator, human; test: qHTS assay to identify small molecule antagonists of the estrogen related receptor signaling pathway with the pleiotropic PPARgamma coactivator (PGC) (AID 1224821; calls by dose curve; note: nearly all actives have a fitted effect of over 50% in size; note: potency is the fitted concentration of half-maximal effect)
Summary of the method: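 A PGC/ERR cell line supplied by NTP is seeded, allowed 6 h at 37 C, and treated with test compounds in DMSO for 18 h. Signal is then measured as luciferase luminescence using One-Glo.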

[18] = qHTS assay to identify small molecule antagonists of the estrogen related receptor signaling pathway with the pleiotropic PPARgamma coactivator (PGC) cell viability counter screen (AID 1224822; note: potency is the fitted concentration of half-maximal effect)
Summary of the method: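 Viable cell signal (CellTiter-Fluor, 30 min, 37 C/5% CO2) was measured in PGC/ERR cells after a 17.5 h compound incubation.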

[19] = qHTS assay to identify small molecule agonists of the estrogen related receptor (ERR) signaling pathway (AID 1224820)
Summary of the method: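 An ERR cell line provided by NTP was seeded at 2,000 cells per well and allowed to settle for 6 h before compounds in DMSO were added. After 18 h at 37 C, luciferase activity was measured by One-Glo luminescence.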

[20] = qHTS assay to identify small molecule agonists of the estrogen related receptor signaling pathway with the pleiotropic PPARgamma coactivator (PGC) (AID 1224823)
Summary of the method: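 Compounds dissolved in DMSO are added by pin tool to PGC/ERR cells that have settled for 6 h, and incubation continues 18 h at 37 C. Reporter output is measured as One-Glo luminescence.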

Sequence of Luciferin 4-monooxygenase (Photinus pyralis) (P08659 whole entry, looked up): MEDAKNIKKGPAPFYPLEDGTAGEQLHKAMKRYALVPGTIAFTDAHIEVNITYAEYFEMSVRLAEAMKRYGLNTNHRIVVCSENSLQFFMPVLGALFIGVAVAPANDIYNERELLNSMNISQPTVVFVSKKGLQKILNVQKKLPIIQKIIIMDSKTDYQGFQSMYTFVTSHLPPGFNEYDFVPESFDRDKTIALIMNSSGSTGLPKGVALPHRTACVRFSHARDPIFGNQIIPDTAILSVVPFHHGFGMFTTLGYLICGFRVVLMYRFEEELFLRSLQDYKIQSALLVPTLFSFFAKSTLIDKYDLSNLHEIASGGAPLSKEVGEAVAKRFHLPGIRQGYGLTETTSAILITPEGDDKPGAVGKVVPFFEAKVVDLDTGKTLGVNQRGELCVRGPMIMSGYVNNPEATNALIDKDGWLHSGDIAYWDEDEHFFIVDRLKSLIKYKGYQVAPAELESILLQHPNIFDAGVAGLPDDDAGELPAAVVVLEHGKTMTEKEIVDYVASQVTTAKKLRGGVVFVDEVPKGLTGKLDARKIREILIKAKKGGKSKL
Sequence of Nuclear receptor subfamily 1 group I member 3 (Homo sapiens) (Q14994 whole entry, looked up): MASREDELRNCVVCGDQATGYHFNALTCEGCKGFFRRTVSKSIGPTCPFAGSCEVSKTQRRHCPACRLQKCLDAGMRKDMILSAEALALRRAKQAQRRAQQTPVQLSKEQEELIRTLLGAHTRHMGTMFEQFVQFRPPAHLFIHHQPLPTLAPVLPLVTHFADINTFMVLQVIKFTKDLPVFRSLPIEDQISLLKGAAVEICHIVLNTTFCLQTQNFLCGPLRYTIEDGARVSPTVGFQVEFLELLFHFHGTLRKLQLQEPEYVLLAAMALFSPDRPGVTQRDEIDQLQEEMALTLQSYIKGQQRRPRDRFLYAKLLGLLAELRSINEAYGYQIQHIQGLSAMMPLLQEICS
Sequence of Thyrotropin receptor (Homo sapiens) (P16473 whole entry, looked up): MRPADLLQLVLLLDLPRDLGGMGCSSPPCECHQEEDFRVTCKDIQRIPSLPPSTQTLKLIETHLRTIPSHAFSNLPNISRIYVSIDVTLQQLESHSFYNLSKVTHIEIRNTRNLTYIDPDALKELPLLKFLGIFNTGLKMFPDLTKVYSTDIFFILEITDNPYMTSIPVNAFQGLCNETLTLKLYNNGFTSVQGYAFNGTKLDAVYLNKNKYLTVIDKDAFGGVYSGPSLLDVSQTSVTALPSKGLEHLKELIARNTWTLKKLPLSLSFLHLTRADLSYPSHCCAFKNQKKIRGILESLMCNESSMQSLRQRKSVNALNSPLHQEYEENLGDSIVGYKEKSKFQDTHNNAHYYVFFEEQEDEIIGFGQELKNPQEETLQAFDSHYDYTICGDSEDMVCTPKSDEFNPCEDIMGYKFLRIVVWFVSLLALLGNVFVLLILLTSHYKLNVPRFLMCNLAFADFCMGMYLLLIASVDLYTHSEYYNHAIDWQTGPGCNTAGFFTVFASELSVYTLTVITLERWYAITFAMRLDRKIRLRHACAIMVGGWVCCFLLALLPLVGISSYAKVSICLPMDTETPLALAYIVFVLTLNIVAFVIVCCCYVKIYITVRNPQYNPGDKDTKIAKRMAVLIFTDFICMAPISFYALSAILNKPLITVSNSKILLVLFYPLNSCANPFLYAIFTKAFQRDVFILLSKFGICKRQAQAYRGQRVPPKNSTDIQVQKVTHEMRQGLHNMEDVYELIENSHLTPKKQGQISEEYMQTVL

SMILES	Potency [1]	Potency [2]	Potency [3]	Potency [4]	Potency [5]	Potency [6]	Potency [7]	Potency [8]	Potency [9]	Potency [10]	Potency [11]	Potency [12]	Potency [13]	Potency [14]	Potency [15]	Potency [16]	Potency [17]	Potency [18]	outcome [19]	outcome [20]
CC[C@@H](N)CO	inactive	inactive	inactive	inactive	inactive	inactive	inactive	inactive	inactive	inactive	inactive	inactive	–	–	–	–	–	–	–	–
CC(C)CCOCc1ccccc1	inactive	inactive	inactive	inactive	inactive	inactive	inactive	inactive	–	inactive	inactive	inactive	inactive	–	–	–	–	–	–	–
COc1ccc(CCN2CCC(Nc3nc4ccccc4n3Cc3ccc(F)cc3)CC2)cc1	8.9 µM (active) and 21.3 µM (active)	44.2 µM (active)	2.11 µM (active)	–	22.2 µM (active) and 26.6 µM (active)	–	17.6 µM (active) and 29.8 µM (active)	17.6 µM (active) and 26.6 µM (active)	inactive	19.8 µM (active) and 29.8 µM (active)	–	inactive	inactive	17.6 µM (active) and 29.8 µM (active)	–	–	–	–	–	–
C/C=C/c1ccc(OCC)c(O)c1	inactive	inactive	inactive	54.5 µM (active)	inactive	31.7 µM (active) and 35.6 µM (active)	inactive	inactive	inactive	inactive	–	–	inactive	–	–	–	–	–	–	–
COC(c1ccccc1)(c1ccccc1)[C@H](Oc1nc(C)cc(C)n1)C(=O)O	inactive	inactive	inactive	inactive	inactive	inactive	inactive	inactive	–	inactive	inactive	inactive	–	–	–	–	–	–	–	–
COc1ccc(Cc2cnc(N)nc2N)cc1OC	inactive	inactive	inactive	inactive	inactive	inactive	inactive	inactive	inactive	inactive	inactive	inactive	inactive	–	–	–	–	–	–	–
CCCCOCCOC(=O)c1ccccc1C(=O)OCCOCCCC	38.1 µM (active) and inactive	inactive	inactive	–	inactive	inactive	inactive	inactive	–	inactive	16.9 µM (active) and inactive	inactive	inactive	–	–	–	–	–	–	–
CCCCCC(=O)O[C@]1(C(C)=O)CC[C@H]2[C@@H]3CCC4=CC(=O)CC[C@]4(C)[C@H]3CC[C@@]21C	19.4 µM (active) and 23.9 µM (active)	inactive	–	–	48.2 µM (active) and 29.8 µM (active)	inactive	48.2 µM (active)	inactive	–	54.1 µM (active)	inactive	inactive	–	–	–	–	–	–	–	–
NC(=Nc1ccccc1)Nc1ccccc1	inactive	inactive	–	–	inactive	inactive	–	–	–	inactive	inactive	–	inactive	3.86 µM (active)	inactive	inactive	inactive	inactive	–	–
CC(C)CCOC(=O)c1ccc(N(C)C)cc1	–	inactive	inactive	2.11 µM (active)	inactive	3.47 µM (active)	inactive	inactive	13.3 µM (active)	inactive	inactive	10.6 µM (active)	–	inactive	–	–	–	–	–	–
Cc1cc(C(C)(C)C)c(O)c(C(C)(C)C)c1	inactive	inactive	–	–	inactive	inactive	inactive	inactive	–	inactive	–	–	inactive	inactive	–	–	–	–	–	–
CCC(C)(C)C(=O)O[C@H]1C[C@@H](C)C=C2C=C[C@H](C)[C@H](CC[C@@H]3C[C@@H](O)CC(=O)O3)[C@H]21	12 µM (active)	inactive	–	inactive	inactive	inactive	inactive	inactive	–	inactive	–	–	inactive	inactive	–	–	–	–	–	–
Clc1ccc2c(c1)C(N1CCNCC1)=Nc1ccccc1O2	inactive	inactive	–	–	inactive	inactive	–	–	–	inactive	–	–	inactive	–	inactive	–	–	–	–	–
N[C@@H]1CONC1=O	–	inactive	inactive	inactive	inactive	inactive	inactive	inactive	–	inactive	inactive	inactive	–	inactive	inactive	inactive	inactive	inactive	inactive	inactive
NNCCc1ccccc1	–	inactive	inactive	1.37 µM (active) and 9.44 µM (active)	inactive	25.3 µM (active) and inactive	inactive	inactive	–	inactive	–	–	inactive	inactive	inactive	–	–	inactive	–	–
Cc1occc(=O)c1OC(=O)C(C)C	–	inactive	inactive	inactive	inactive	inactive	inactive	inactive	inactive	inactive	inactive	inactive	inactive	inactive	–	–	–	–	–	–
CCN1CCCC1CNC(=O)c1cc(S(=O)(=O)CC)c(N)cc1OC (configuration not stated)	–	inactive	inactive	inactive	inactive	inactive	inactive	inactive	inactive	inactive	inactive	inactive	inactive	inactive	inactive	inactive	inactive	inactive	inactive	inactive
O=Cc1ccc(Cl)cc1	–	inactive	inactive	inactive	inactive	inactive	inactive	inactive	inactive	inactive	inactive	inactive	–	inactive	–	–	–	–	–	–
Oc1c(Cl)cc(Cl)c(Cl)c1Cc1c(O)c(Cl)cc(Cl)c1Cl	34.6 µM (active) and 49 µM (active) and 19 µM (active)	–	24.3 µM (active) and 15 µM (active)	inactive	13.6 µM (active) and 13.7 µM (active) and 8.41 µM (active)	inactive	9.44 µM (active)	10.8 µM (active) and 10.9 µM (active) and 9.44 µM (active)	inactive	–	–	–	15.3 µM (active) and inactive	–	–	–	–	–	–	–
CCCN[C@H]1CCc2nc(N)sc2C1	inactive	inactive	–	–	inactive	–	inactive	inactive	–	inactive	–	–	–	inactive	–	–	–	–	–	–
COC(=O)[C@H]1[C@H]2C[C@@H]3c4[nH]c5cc(OC)ccc5c4CCN3C[C@H]2C[C@@H](OC(=O)c2cc(OC)c(OC)c(OC)c2)[C@@H]1OC	inactive	inactive	–	–	22.3 µM (active)	inactive	inactive	–	–	inactive	43.2 µM (active) and 15.8 µM (active)	inactive	–	–	inactive	21.1 µM (active)	–	–	inactive	inactive
CC(=O)C1=C(C)[C@@H]2C[C@@]3(C1)[C@H](C)CC[C@H]3C2(C)C	inactive	inactive	–	–	inactive	inactive	inactive	inactive	40.3 µM (active) and 27.3 µM (active)	inactive	–	–	–	inactive	–	–	–	–	–	–
CN(C)c1ccc(C(=C2C=CC(=[N+](C)C)C=C2)c2ccccc2)cc1	3.47 µM (active) and 2.39 µM (active) and 4.25 µM (active)	10.6 µM (active) [middle of 4 runs]	–	–	–	–	–	4.73 µM (active) [middle of 4 runs]	–	3.44 µM (active) and 6.68 µM (active) and 4.73 µM (active)	–	inactive	–	11.9 µM (active) [middle of 4 runs]	–	–	–	–	–	–
CCN(CC)C(=S)SSC(=S)N(CC)CC	199 nM (active) and 213 nM (active)	inactive	–	–	243 nM (active) and 88.4 nM (active) and 335 nM (active)	8.94 µM (active) and 6.48 µM (active) and 8.71 µM (active)	273 nM (active) and 249 nM (active) and 211 nM (active)	273 nM (active) and 78.8 nM (active) and 298 nM (active)	inactive	193 nM (active) and 44.3 nM (active) and 266 nM (active)	243 nM (active) and 366 nM (active)	inactive	–	273 nM (active) and 157 nM (active) and 422 nM (active)	–	10.9 µM (active) and 16.2 µM (active)	386 nM (active) and 1.39 µM (active)	386 nM (active) and 220 nM (active)	inactive	inactive
